Assay results from the supplement of paper PMC10849652.
The full data set covers some 8,800 targets. This sample favours those with a hit. About 0.5% of all pairs of compound and target were hits.

Legend:
Test in all cases: log2 fold change, soluble protein after heating vs DMSO (PISA); higher = thermal stabilisation; K562 lysate, 10 uM; active = over 0.2 and 3.5 SD of the protein, either way, in both replicates (recomputed)
[1] = compound: C1=CC=C(C=C1)[C@H](COC2=CC3=C(C=C2)NC(=O)N3)NC(=O)C4=CC=CN(C4=O)CC5=CC(=C(C=C5)F)F
Procedure, shortened: (§1)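 Soluble protein was defined as the supernatant remaining after 21,000xg for 90 min, following pooling of heated aliquots and adjustment to 0.5% NP-40 at 4°C. Before that, crude K562 extract at 1 mg/mL protein in PBS pH 7.4 with 1 mM MgCl2 was treated with 10 μM compound for 30 min and heated for 3 min across 48°C-58°C. Quantification used TMTpro 16plex LC-MS/MS with channel sums equalised, and values are log-two fold changes in thermal stability relative to solvent controls from duplicates.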

[2] = compound: CC1=C(SC2=C1C(=N[C@H](C3=NN=C(N32)C)CC(=O)N)C4=CC=C(C=C4)Cl)C
Procedure, shortened: as §1

[3] = compound: CC1=C2C(=CC=C1)N=C(N(C2=O)C3=CC=CC=C3C)CN4C=NC5=C(N=CN=C54)N
Procedure, shortened: as §1

[4] = compound: Cc1sc2c(c1C)C(c1ccc(Cl)cc1)=N[C@@H](CC(=O)OC(C)(C)C)c1nnc(C)n1-2
Procedure, shortened: as §1

[5] = compound: c1ccc([C@@H]2C[C@H]2NC2CCNCC2)cc1
Procedure, shortened: as §1

Measured: log2 fold change

ANP32A (UniProt P39687)
Chain of UniProt P39687 (P39687 whole entry, looked up): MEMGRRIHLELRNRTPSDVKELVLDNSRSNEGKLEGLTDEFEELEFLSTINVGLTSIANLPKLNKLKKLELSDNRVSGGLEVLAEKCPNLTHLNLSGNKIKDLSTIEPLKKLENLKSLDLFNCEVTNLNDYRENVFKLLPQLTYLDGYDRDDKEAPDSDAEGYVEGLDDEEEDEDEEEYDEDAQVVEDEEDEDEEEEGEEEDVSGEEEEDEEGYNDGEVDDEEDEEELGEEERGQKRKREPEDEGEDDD
inactive: [1] 0.007 | [2] 0.02 | [3] 0 | [4] 0.07 | [5] -0.033

ARHGAP25 isoform 4 (UniProt P42331)
Chain of UniProt P42331 (P42331 whole entry, looked up): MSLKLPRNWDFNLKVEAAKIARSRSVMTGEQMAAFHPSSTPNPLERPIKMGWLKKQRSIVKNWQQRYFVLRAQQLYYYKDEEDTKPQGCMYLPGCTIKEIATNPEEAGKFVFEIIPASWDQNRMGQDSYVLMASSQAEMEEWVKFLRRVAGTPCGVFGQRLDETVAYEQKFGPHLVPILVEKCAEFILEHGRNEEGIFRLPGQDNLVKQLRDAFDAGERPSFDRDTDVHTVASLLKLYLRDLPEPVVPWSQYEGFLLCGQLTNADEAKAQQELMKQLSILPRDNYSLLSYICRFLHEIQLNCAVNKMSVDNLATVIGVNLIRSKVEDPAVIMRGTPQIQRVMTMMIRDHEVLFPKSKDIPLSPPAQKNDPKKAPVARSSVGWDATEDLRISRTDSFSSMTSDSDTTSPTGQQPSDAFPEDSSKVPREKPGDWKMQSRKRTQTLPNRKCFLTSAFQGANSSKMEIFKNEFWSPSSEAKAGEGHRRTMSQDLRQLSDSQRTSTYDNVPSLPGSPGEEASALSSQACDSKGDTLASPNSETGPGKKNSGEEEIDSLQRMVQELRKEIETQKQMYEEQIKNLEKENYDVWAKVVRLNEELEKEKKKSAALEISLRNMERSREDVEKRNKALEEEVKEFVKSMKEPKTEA
inactive: [1] 0.013 | [2] 0.016 | [3] 0.012 | [4] -0.046 | [5] 0.035

ACACB (UniProt O00763)
Chain of UniProt O00763 (O00763 whole entry, looked up): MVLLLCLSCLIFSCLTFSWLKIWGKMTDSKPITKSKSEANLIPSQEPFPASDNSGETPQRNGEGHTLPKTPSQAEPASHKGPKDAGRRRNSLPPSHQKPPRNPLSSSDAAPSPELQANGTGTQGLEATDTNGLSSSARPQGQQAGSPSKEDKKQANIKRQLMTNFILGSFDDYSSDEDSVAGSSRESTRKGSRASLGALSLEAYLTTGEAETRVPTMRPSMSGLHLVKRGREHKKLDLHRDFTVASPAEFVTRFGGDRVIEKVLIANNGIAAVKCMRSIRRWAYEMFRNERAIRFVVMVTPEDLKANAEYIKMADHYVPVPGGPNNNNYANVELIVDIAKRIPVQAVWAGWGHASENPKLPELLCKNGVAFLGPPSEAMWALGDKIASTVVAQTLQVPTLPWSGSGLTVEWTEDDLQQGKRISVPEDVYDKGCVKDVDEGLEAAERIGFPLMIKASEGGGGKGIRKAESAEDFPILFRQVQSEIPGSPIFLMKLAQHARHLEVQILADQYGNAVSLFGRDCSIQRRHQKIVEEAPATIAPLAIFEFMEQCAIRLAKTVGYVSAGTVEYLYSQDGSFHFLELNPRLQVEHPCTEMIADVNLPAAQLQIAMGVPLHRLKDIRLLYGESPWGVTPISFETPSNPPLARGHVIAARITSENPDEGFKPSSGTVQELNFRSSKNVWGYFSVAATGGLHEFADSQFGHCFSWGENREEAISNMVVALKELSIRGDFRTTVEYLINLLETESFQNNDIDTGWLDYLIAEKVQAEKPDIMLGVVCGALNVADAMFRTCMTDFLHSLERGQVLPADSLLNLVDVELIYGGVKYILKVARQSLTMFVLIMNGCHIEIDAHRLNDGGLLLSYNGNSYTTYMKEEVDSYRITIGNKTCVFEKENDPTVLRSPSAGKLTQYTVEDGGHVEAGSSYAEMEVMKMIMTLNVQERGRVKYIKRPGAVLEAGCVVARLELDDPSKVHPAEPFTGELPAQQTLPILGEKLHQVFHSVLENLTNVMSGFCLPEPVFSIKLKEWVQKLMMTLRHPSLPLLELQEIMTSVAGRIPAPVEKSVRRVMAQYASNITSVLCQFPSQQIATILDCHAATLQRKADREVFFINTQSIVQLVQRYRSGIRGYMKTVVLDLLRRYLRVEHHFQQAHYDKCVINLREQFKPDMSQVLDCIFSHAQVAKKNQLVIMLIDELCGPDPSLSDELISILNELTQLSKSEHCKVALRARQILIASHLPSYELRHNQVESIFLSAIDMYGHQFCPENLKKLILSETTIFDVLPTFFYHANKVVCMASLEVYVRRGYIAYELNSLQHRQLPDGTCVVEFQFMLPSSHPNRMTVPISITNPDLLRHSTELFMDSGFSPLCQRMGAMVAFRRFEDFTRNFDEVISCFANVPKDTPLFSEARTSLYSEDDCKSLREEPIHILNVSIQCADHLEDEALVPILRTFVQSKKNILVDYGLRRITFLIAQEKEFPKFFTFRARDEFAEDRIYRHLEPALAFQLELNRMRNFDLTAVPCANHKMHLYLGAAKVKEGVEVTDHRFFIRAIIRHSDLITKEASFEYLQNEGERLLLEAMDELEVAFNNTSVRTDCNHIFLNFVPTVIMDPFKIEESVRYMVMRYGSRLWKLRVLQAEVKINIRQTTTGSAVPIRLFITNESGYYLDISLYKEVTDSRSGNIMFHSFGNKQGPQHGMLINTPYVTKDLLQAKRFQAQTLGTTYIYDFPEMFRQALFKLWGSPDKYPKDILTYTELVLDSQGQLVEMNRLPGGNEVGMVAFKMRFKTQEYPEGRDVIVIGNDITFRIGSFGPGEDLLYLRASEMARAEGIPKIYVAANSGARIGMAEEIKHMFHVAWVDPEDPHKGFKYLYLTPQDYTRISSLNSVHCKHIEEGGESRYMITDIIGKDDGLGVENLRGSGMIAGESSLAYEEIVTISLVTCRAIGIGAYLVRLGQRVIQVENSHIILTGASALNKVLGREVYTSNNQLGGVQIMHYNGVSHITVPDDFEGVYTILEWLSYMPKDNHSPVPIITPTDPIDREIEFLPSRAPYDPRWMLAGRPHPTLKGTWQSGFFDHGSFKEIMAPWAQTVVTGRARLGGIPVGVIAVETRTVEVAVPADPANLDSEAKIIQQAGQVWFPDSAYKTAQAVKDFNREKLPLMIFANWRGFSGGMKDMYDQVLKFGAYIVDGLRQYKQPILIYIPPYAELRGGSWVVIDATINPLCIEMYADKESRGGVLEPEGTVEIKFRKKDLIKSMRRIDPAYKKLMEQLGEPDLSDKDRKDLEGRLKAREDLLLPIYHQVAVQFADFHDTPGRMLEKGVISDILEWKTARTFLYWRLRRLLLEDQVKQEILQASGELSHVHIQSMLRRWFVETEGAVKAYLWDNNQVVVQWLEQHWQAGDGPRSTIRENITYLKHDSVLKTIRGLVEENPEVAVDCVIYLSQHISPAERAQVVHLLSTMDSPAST
inactive: [1] -0.018 | [2] 0.002 | [3] 0.01 | [4] 0.074 | [5] 0.014

AP4B1 (UniProt Q9Y6B7)
inactive: [1] 0.02 | [2] 0.063 | [3] -0.025 | [4] 0.093 | [5] 0.03

AMDHD2 isoform 3 (UniProt Q9Y303)
Chain of UniProt Q9Y303 (Q9Y303 whole entry, looked up): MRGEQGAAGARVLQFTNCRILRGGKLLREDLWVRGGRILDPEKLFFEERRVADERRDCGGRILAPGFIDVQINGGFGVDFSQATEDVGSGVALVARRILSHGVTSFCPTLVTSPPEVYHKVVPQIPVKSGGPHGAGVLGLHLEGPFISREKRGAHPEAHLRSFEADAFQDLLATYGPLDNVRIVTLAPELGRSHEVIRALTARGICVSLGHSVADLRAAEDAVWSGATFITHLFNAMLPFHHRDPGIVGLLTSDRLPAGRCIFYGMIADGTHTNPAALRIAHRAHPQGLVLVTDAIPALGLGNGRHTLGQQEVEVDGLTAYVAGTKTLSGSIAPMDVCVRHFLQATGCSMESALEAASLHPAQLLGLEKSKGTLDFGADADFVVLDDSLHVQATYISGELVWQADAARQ
inactive: [1] 0.049 | [2] 0.016 | [3] 0.031 | [4] 0.037 | [5] -0.043

ARMCX3 (UniProt Q9UH62)
inactive: [1] 0.015 | [2] 0.009 | [3] 0.029 | [4] -0.074 | [5] 0.053

ARFGAP1 (UniProt Q8N6T3)
Chain of UniProt Q8N6T3 (Q8N6T3 whole entry, looked up): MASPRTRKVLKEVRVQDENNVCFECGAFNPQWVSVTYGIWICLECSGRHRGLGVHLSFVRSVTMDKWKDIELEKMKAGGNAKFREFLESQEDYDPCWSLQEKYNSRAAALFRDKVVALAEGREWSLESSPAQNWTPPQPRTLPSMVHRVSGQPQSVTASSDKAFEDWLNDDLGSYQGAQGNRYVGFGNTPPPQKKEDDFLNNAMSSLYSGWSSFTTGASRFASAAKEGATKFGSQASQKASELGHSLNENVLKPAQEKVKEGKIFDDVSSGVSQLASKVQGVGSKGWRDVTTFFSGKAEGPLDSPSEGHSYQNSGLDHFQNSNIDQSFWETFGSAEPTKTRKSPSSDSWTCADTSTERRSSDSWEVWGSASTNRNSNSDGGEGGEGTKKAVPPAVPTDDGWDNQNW
inactive: [1] 0.037 | [2] -0.091 | [3] 0.149 | [4] -0.081 | [5] -0.127

ADRM1 (UniProt Q16186)
inactive: [1] -0.005 | [2] 0.007 | [3] -0.001 | [4] -0.026 | [5] 0.016

AMPD3 isoform 4 (UniProt Q01432)
Chain of UniProt Q01432 (Q01432 whole entry, looked up): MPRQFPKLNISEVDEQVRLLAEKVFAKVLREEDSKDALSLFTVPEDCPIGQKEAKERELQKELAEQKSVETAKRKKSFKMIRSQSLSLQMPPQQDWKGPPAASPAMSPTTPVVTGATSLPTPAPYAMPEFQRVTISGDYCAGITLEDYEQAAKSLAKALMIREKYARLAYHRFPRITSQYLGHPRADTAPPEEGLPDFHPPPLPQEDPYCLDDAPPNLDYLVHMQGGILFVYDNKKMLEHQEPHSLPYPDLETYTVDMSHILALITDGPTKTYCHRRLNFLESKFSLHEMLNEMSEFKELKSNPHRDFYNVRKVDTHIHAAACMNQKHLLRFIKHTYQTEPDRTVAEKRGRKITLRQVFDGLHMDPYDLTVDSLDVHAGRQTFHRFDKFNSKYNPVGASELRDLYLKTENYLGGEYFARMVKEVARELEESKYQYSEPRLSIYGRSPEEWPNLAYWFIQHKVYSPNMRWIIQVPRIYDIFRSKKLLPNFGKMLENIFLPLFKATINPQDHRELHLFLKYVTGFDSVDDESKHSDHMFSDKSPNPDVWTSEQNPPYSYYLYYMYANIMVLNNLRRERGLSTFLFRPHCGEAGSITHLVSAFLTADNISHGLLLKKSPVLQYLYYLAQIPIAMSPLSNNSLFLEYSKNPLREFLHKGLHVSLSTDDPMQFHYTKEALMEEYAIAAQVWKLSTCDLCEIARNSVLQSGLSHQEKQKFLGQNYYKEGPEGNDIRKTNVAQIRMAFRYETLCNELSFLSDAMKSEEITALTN
inactive: [1] 0.02 | [2] -0.021 | [3] -0.012 | [4] 0.018 | [5] 0.093
